Compound activity from PubChem BioAssay.
Pf growth 96h: P. falciparum growth inhibition at 96 hour, primary screen for plastid delayed-death inhibitors | P. falciparum luciferase reporter growth, 96 h | Potency, µM (highest dose often 28.7 µM), for inactives: top-dose activity change, negative = inhibition, most hits filed as inhibitors | 320,000 compounds, 6.9% hits; note: potency is the fitted concentration of half-maximal effect; % is set by controls: 0 for no effect and ±100 for the full control effect
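Cell-based qHTS: luciferase-tagged P. falciparum in erythrocytes (2% hematocrit, 0.05% parasitemia final) incubated with compounds for 96 hours, 37 C, 5% CO2; luciferase detection reagent then added and luminescence measured.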
Shiga inhibitor: Shiga toxin inhibition; Vero cells, Shiga toxin protein synthesis inhibition reporter; inhibition, % at 38.7 µM; 290,000 compounds, 9.2% hits; in the data active = inhibition mostly above about 28%, no sharp cut-off; inactive = mostly below about 43%; note: 0% is about no effect
Sm TGR inh: inhibitors of Schistosoma mansoni thioredoxin glutathione reductase. purified TGR, DTNB reduction, TNB absorbance 405 nm. Potency, µM (series often up to 114 µM), for inactives: top-dose activity change, negative = inhibition, actives largely listed as inhibitors. 360,000 compounds, 3% hits. AID 485364; note: potency is the fitted concentration of half-maximal effect; % is set by controls: 0 for no effect and ±100 for the full control effect; nearly all actives have a fitted effect of over 60% in size
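First, TGR (20 nM dispensed) and NADPH were mixed with compound. Second, a 15 min room-temperature incubation followed. Third, further NADPH and then DTNB were added to start the reaction. Finally, TNB absorbance was monitored kinetically.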
NS1 inh: blocks influenza NS1 protein function | Potency, µM (highest dose often 46.1 µM), for the others: top-dose activity, positive = more growth | 270,000 compounds, 0.4% hits | AID 2326; calls by dose curve; note: potency is the fitted concentration of half-maximal effect; actives are rising curves; nearly all actives have a fitted effect of over 50% in size
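S. cerevisiae expressing influenza A NS1, grown in glucose, washed, then diluted 1:100 into pH 6.0 -URA galactose medium with 23 nl compound. Growth recovery read as OD600; NS1-free strain serves as control.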
CHX counter: affects cycloheximide protein synthesis inhibition readout, counter-screen | cell reporter, cycloheximide protein synthesis inhibition counterscreen | max response, % | 300,000 compounds, 12% hits | AID 2314; in the data active = max response mostly above about 13%, no sharp cut-off; inactive = mostly below about 14%; note: read at 38.3 µM for the half of the compounds with a filed dose; 0% is about no effect
Pf growth 48h: inhibits P. falciparum growth in the first generation, 48 h. Potency, µM (doses to about 28.7 µM), inactives show at the highest dose activity change, negative = inhibition, hits mostly inhibitors. 310,000 compounds, 5.9% hits. AID 504832. P. falciparum luciferase growth in erythrocytes, 48 h; note: potency is the fitted concentration of half-maximal effect; % is set by controls: 0 for no effect and ±100 for the full control effect
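Cell-based growth assay: transgenic P. falciparum expressing firefly luciferase, cultured in red cells within RPMI 1640 containing 0.5% w/v Albumax, 24 mM bicarbonate and gentamycin. A drop in luciferase activity indicates inhibition.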
* marks the source's active call; other numbers are inactive results; ? = inconclusive; / = no result given; [ ] = another dose, or the depositor's remark. This is a sample that favours compounds with a hit; in the whole collection about 21% have one here. Unless noted, calls come from the whole dose curve; as a rule, active = well fitted curve in the direction sought with a large enough effect; inconclusive = small, poorly fitted or top-dose-only effect, or another doubt; inactive = no such curve, though single readings can be large; an effect the other way counts as inactive or inconclusive.

SMILES | Pf growth 96h | Shiga inhibitor | Sm TGR inh | NS1 inh | CHX counter | Pf growth 48h
COc1ccc(C2Nc3ccccc3-c3nnc(SC)nc3O2)cc1C (stereo not drawn) | / | / | 0% | / | / | /
O=C(OCc1ccc(Br)cc1)c1cnc(Cl)c(Cl)c1 | 5% | -8 | 8% | 2% | -6 | ?
O=C(Nc1ccccc1Cl)NC1(C(=O)NCC2CCCO2)CCCCC1 (stereo not drawn) | 25% | -8 | 2% | 9% | -7 | 11%
CCCCCC(=O)Nc1cc(S(=O)(=O)N2CCOCC2)ccc1N1CCCC1 | -6% | -5 | -25% | 9% | -4 | 10%
CC(=O)NN1C(=O)c2ccccc2NC1c1ccco1 (stereo not drawn) | ? | 17 | 0% | / | 11 | 1%
O=C(CCC1N=C2c3ccccc3N=C(SCc3cccc(Cl)c3)N2C1=O)NCc1ccco1 (stereo not drawn) | / | 24 | ? | -8% | 15* | ?
CC(OC(=O)Cc1c(F)cccc1Cl)C(=O)NCCC1=CCCCC1 (stereo not drawn) | 0% | -5 | -1% | -6% | -3 | 6%
COc1cccc(Nc2ncc(C#N)c(N)n2)c1 | ? | 81* | 16% | -5% | 39* | 7%
COc1nc(C)nc2c1sc1nc3c(cc12)COC(C)(C)C3 | 252% | 58 | -6% | 1% | 34* | /
CC(=O)C1=C(C)OC(N)=C(C#N)C1c1cccc2ccccc12 (stereo not drawn) | 5% | 2 | 11µM* | 7% | -3 | 1%
CC(=Nc1ccc(C)cc1)c1sc2ccccc2c1O | 180% | 92* | 5% | 8% | 35* | 32%
COc1cc(C(=O)Nc2ccc(N3CCOCC3)cc2)ccc1OCc1c(C)noc1C | ? | 20 | -17% | 6% | -1 | ?
CCc1ccccc1NC(=O)/C(C#N)=C/c1ccc(Sc2ccccc2)o1 | ? | 9 | -4% | 3% | -1 | ?
O=C(O)C1=C(C(=O)Nc2cccc(C(F)(F)F)c2)CCCC1 | 47% | 0 | 3% | / | -2 | 35%
Cc1cc(C)cc(N(CC(=O)NCC2CCCO2)C(=O)CCC(=O)Nc2nccs2)c1 (stereo not drawn) | 17% | -5 | 2% | 6% | -7 | 14%
COc1ccc(N2CCN(C(=O)C3CCCN(S(=O)(=O)c4c(C)noc4C)C3)CC2)cc1 (stereo not drawn) | ? | 6 | -6% | -4% | 1 | ?
O=C(O)c1cc(-c2ccc3c(c2)OCO3)nc2ccccc12 | 8.3µM* | -5 | 0%[11.4 µM] | -9% | -1 | /
O=C(NC(CC(=O)N1CCN(c2ccc([N+](=O)[O-])cc2)CC1)c1ccccc1)c1ccccc1Cl (stereo not drawn) | 12µM* | 18 | 1% | 14% | -4 | ?
CC(/C=C/c1ccccc1F)=N\NC(=O)c1cccc(F)c1 | -23% | 65* | -9% | / | 46* | 2%
Clc1ccc(-c2c[n+](Cc3cccc(Cl)c3)c3n2CCC3)cc1 | 0.26µM* | -6 | -1% | 10% | -2 | 1.9µM*
COc1ccc(-c2nn(-c3ccccc3)cc2C(=O)NC(=S)Nc2cc(Cl)ccc2Cl)cc1 | 5.2µM* | -2 | -15% | 0% | -2 | 2.9µM*
CCOc1ccc(C(CC(=O)O)n2cnnn2)cc1 (stereo not drawn) | ? | 28 | -4% | / | -2 | -1%
CC1CCCCN1CCCNC(=O)C1CCCN(c2ncnc3c2nc2n3CCCCC2)C1 (stereo not drawn) | ? | -11 | -18% | -1% | -1 | ?
CCCCOc1ccc(C2(C)NC(=O)NC2=O)cc1 (stereo not drawn) | -3% | 10 | -10% | 13% | -1 | 8%
COc1ccc(-c2cc(C(=O)OCC(=O)N(C)C3CCS(=O)(=O)C3)c3ccccc3n2)cc1OC (stereo not drawn) | -3% | 52 | -3% | / | 17* | 41%
SMILES | Pf growth 96h | Shiga inhibitor | Sm TGR inh | NS1 inh | CHX counter | Pf growth 48h
O=C(/C=C/c1ccc(F)cc1)Nc1ccc(S(=O)(=O)N2CCOCC2)cc1 | ? | 10 | -1% | -6% | 10 | 10µM*
Cc1ccc2cc(C(c3nnnn3Cc3ccccc3)N3CCN(c4ccccc4)CC3)c(=O)[nH]c2c1 (stereo not drawn) | 8% | -21 | 22µM* | 5% | -5 | 5.9µM*
CCCCCCn1c(CN2CCN(C(=O)c3ccco3)CC2)nc2c1c(=O)n(C)c(=O)n2C | ? | -10 | -34% | ? | -3 | ?
CCN(CC(=O)Nc1ccccc1C(F)(F)F)C(=O)c1cc(S(=O)(=O)N2CCCCCC2)ccc1OC | -10% | / | -3% | / | / | ?
NC(=O)c1ccc(CSc2nc3ccccc3s2)cc1 | 268% | 94* | 0% | 3% | 48* | 133%
COc1cc(NC(=O)CCCl)cc(-n2cnnn2)c1 | -25% | -16 | / | 3% | -2 | -13%
COc1cc(C[C@@H]2C(=O)OC[C@H]2Cc2ccc(OC)c(OC)c2)ccc1O | 31% | / | -7% | / | / | -12%
CCN(c1ccccc1)S(=O)(=O)c1ccc(NC(=S)NC(=O)c2cccs2)cc1 | ? | 30* | ? | 22% | 17 | ?
CC(=O)Nc1ccc(S(=O)(=O)N2CCN(S(=O)(=O)c3ccc(F)c(F)c3F)CC2)cc1 | 3% | 10 | 3% | 0% | 10 | -4%
Brc1ccc(-c2noc(C3CCCCC3)n2)cc1 | 0% | 34* | 13% | 2% | 14* | 252%
COc1ccc(CCN(CC(=O)NC(C)(C)C)C(=O)Cn2nnc(-c3ccc(C)o3)n2)cc1OC | ? | 23 | -17% | / | 9 | ?
Cc1ccccc1-c1nc(Cc2ccc(Cl)cc2)no1 | -7% | 42 | 2% | -17% | 25* | 35%
O=C(CN1CCN(CC(=O)Nc2ccccc2Cl)CC1)NCC1(N2CCOCC2)CCCCC1 | ? | / | -18% | / | / | 10µM*
CCCn1nnnc1NCc1c(F)cccc1Cl | 12% | -8 | 0% | -2% | -1 | -3%
Cc1ccc(OCC(O)CN2CCCC2)cc1 (stereo not drawn) | ? | 26 | -7% | -2% | 2 | 2%
CCC(=O)Nc1nc(CC(=O)Nc2ccccc2OC)cs1 | -13% | 14 | -6% | 1% | -4 | -4%
COc1ccc2c(C)cc(SCC(=O)N3CCOCC3)nc2c1 | 0.19µM* | -7 | -20% | -12% | -1 | 3%
CCOc1ccc(C(c2c(O)cc(C)n(CCOC)c2=O)N2CCC(C)CC2)cc1 (stereo not drawn) | / | / | 20µM* | / | / | /
CCC(C(=O)O/N=C(\N)c1ccc(Cl)cc1)c1ccccc1 (stereo not drawn) | ? | -1 | -26% | 1% | 9 | /
Cc1ccccc1-n1nc2c(c1NC(=O)CCCl)CSC2 | -11% | -5 | 18µM* | -1% | -5 | -1%
COC(=O)CCC(=O)OC1(C)C(=O)C2=COC(c3ccc(OC)cc3)=CC2=C(Br)C1=O (stereo not drawn) | 62% | 1 | 7.9µM* | -52% | -4 | 43%
